Results on 71 compounds are retold here after PubChem BioAssay AID488969 (Vanderbilt High Throughput Screening Facility, 2010).

Over roughly 110,000 compounds, “z-score” has its median near -0.1; the highest 2% begin near 2. The entries come from a sample that favours the highest values as a whole. Calls of active or inactive are those of the source.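 How the source made its calls: active means z-score in the third read window above 3 or below -3; inactive means the rest.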

For the experiment, the target named is Metabotropic glutamate receptor 8 (Rattus norvegicus) (UniProt P70579). As to the kind of experiment: rat mGluR8 modulators via GIRK flux, primary screen, cell-based, thallium flux, HTS (AID 488969). Particulars: HEK293 rat mGluR8, GIRK (G protein-gated inwardly rectifying potassium channel) thallium flux, FluoZin2; at 10 µM; stronger effect = higher value; submaximal glutamate (EC20) added with thallium.
Sequence of Metabotropic glutamate receptor 8 (Rattus norvegicus) (P70579 whole entry, looked up): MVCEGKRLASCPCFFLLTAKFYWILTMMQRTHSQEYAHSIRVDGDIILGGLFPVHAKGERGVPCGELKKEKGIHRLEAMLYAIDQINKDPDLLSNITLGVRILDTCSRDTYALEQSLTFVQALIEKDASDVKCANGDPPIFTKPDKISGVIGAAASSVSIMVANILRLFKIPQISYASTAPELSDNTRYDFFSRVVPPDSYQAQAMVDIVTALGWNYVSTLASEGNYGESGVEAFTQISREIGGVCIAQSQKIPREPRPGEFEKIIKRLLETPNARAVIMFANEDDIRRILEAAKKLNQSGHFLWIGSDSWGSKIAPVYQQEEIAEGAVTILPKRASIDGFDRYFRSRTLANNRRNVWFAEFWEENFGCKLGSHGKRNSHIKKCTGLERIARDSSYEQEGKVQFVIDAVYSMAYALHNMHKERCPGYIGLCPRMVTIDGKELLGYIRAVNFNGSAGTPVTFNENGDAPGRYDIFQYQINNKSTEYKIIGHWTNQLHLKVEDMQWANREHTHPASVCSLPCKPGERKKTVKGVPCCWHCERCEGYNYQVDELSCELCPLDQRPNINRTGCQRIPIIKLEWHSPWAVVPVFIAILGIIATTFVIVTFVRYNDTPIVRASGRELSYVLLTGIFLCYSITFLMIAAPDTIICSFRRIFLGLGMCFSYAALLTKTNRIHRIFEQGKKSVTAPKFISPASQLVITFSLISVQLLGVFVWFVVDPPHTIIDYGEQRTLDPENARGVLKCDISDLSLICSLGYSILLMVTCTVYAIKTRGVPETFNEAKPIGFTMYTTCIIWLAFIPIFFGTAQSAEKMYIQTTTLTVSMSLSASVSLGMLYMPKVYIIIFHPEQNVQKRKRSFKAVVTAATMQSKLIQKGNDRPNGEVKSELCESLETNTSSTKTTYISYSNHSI
In turn, `CC1=C/C(=N\OS(=O)(=O)c2ccccc2)C=CC1=O` gave a z-score of 3. Then `COC(=O)[C@H](C)NC(=O)Nc1cccc(C)c1`, with -0.0554; and `O=C(NCC1COc2ccccc2O1)c1ccccc1` (stereo unspecified), with 0.298. For `O=C(NCc1ccc2c(c1)OCO2)C1CCN(Cc2cnn(-c3ccccc3)c2-n2cccc2)CC1` the value was 3.14 (active); for `CCOc1ccc(NC(=O)Cn2nnc(-c3ccccc3F)n2)cc1`, 3.4 (active); for `O=c1c2oc3ccccc3c2[nH]c(=S)n1-c1ccccc1`, 0.645. `Cn1c(=O)c2c(nc3sccn32)n(C)c1=O`: the z-score was 3.7 (active).

In turn, `Cc1ccc(Cn2c(SCC(C)C)nc3c2c(=O)[nH]c(=O)n3C)cc1` displayed a z-score of -0.876. For `O=C(NN=C1C2CC3CC(C2)CC1C3)c1cccs1` the value was 0.589; for `CCn1c(Cc2ccc(OC)cc2)nnc1SCC(=O)N1CCN(c2ccccc2)CC1`, 0.352; for `Cc1ccc(C(=O)O)cc1S(=O)(=O)N1CCCC1`, 2.05. `CC(Sc1ccc(Cl)cc1)C(=O)Nc1ccc(S(=O)(=O)N2CCOCC2)cc1` (stereo unspecified) yielded a z-score of 0.967. For `CCOc1cc(/C=N\NC(=O)c2ccc(NC(=O)CC)cc2)ccc1OC(=O)c1ccccc1` the value was -0.103. For `COC(=O)c1c(NS(=O)(=O)Cc2ccccc2)sc2c1CCCC2` the value was 17 (active); for `Cc1ccc(C(=O)CCC(=O)Nc2cccnc2)cc1C`, -0.25; for `Cc1ccc(Cc2cnc(NC(=O)c3ccco3)s2)cc1`, -0.555. `CSc1nc2nccc(-c3ccc(-c4ccccc4)cc3)n2n1` gave a z-score of -0.5. Then `O=C(NC(=S)NCCN1CCOCC1)c1ccccc1Br`, with 0.00751; and `CN(c1cccc(NC(=O)c2ccccc2N(C)S(=O)(=O)c2ccccc2)c1)S(C)(=O)=O`, with -0.199; and `CCN(c1ccc(NC(=O)COC(=O)CCC(=O)c2ccc(F)cc2)cc1)C(C)C`, with -0.471. For `CCN(CC)c1ccc2cc(-c3nnc(-c4ccncc4)o3)c(=O)oc2c1` the value was -1.17; for `CCCCOP(=O)(OCCCC)C(O)c1ccc(Br)cc1` (stereo unspecified), -0.269.

`O=C(N/N=C/c1c[nH]c2ccccc12)C1CC1(c1ccccc1)c1ccccc1` (stereo unspecified): the z-score was -0.618. For `CCOC(=O)N1CCC(NC(=O)c2cc3c(=O)n(C)c4ccccc4c3n2C)CC1` the value was -0.597; for `Cc1ccc(C)c(Oc2ncnc(N)c2[N+](=O)[O-])c1`, 0.623; for `CCOC(=O)CNC(=O)CSc1nc(N(C)C)nc(N2CCOCC2)n1`, -0.116. For `CC(C)Oc1cccc(C(=O)NC(=S)Nc2cccc(NC(=O)c3ccccc3Cl)c2)c1` the value was -0.41.

Take `O=C(O)CN1C(=O)C2(OCCCO2)c2ccccc21`: the z-score is 0.0511. For `Cn1c(/C=N/NC(=O)c2ccccc2)nc2ccccc21` the value was 0.298; for `CCN(CC)CCC(=O)Nc1ccc2c(c1)N(C(=O)CN(CC)CC)c1ccccc1CC2`, -0.214; for `CN1CCN(Cc2cc(Cl)c3cccnc3c2OC(=O)c2cccs2)CC1`, 0.273. Then `NC(Cc1ccc2nsnc2c1)C(=O)O` (stereo unspecified), with 0.179.

As to `CCNC(=O)c1ccccc1NC(=O)c1cccc(S(=O)(=O)N2CCC(C)CC2)c1`, the z-score came to -1.17. Then `Cc1nn(Cc2ccc(Br)cc2)c(C)c1NC(=O)c1nn(C)cc1Cl`, with -0.296.

`COc1ccc(C)cc1NC(=O)CSc1nnc(-c2ccccn2)n1Cc1ccco1`: the z-score was 0.359. Then `CC(=O)Nc1ccc(SCC(=O)c2cc(C)n(C)c2C)cc1`, with -0.0734; and `Cn1c(=O)oc2cc(S(=O)(=O)N3CCCC(C(=O)N4CC=C(c5ccccc5)CC4)C3)ccc21` (stereo unspecified), with 1.18. For the compound `O=C(NCC(=O)N(Cc1cccs1)C(C(=O)NC1CCCCC1)c1ccco1)c1ccco1` (stereo unspecified), the z-score worked out at 2.96.

`CC(C)COP(=O)(OCC(C)C)C(Nc1ccccc1)c1ccc2c(c1)OCO2` (stereo unspecified): the z-score was -0.389.

In turn, `Cc1cc(Nc2ccccc2)nc(NCc2ccccc2)n1` gave a z-score of 2.34. `C=CCn1c(SCC(=O)NCCC2=CCCCC2)nc2ccc(Cl)cc2c1=O` showed a z-score of -0.151. Then `CC1CCCC(C)N1C(=O)CSc1nnc(COc2ccccc2)n1-c1ccccc1` (stereo unspecified), with -0.853. For `O=C(Nc1nc2ccc(S(=O)(=O)N3CCCCC3)cc2s1)C1CCCO1` (stereo unspecified) the value was -0.0835; for `CCOC(=O)c1sc2ncnc(NCc3ccco3)c2c1C`, 14.7 (active).

In turn, `Cc1ccccc1OCc1nnc(SCC(=O)N2CCc3ccccc32)n1C` had a z-score of -0.183. For `CCCOc1ccc(C(C(=O)OCCN(CC)CC)c2ccccc2)cc1` (stereo unspecified) the value was 2.43. Consider `COc1ccc(NC(=O)COC(=O)CC23CC4CC(CC(C4)C2)C3)c([N+](=O)[O-])c1`, for which the z-score was determined as 2.75.

Regarding `COc1ccc(NC2=NC(=S)N(c3ccccc3C)C23CCCCC3)cc1`, the z-score is 15.4 (active).

The compound `OCCCc1nc2n(n1)C(c1ccccc1Cl)C=C(c1cccs1)N2` (stereo unspecified) came in with a z-score of -1.48. For `CSc1nnc(CSCc2ccc(Cl)cc2Cl)n1-c1ccccc1` the value was -0.0778; for `CCN(CC(O)COc1ccc(OCC(O)CN(CC)C2CCCCC2)cc1)C1CCCCC1` (stereo unspecified), 2.32. For `CN(C)S(=O)(=O)c1cccc(NC(=O)COC(=O)CCC(=O)c2ccc(F)cc2)c1` the value was -0.326; for `COc1ccc(C/C(C)=N/NC(=S)Nc2ccccc2)cc1`, 5.19 (active).

Turning to `Cc1ccccc1NC(=O)CSc1nc(COc2ccccc2)nc2ccccc12`, the z-score amounted to 0.264. Compound `CC(C)(C)C1CCc2c(C(=O)NNC(=O)/C=C/C(=O)O)csc2C1` (stereo unspecified) yielded a z-score of -0.42. For the compound `CC(O)c1n(C)c(Cl)c[n+]1C` (stereo unspecified), the z-score was -0.00128. In turn, `CCN(CC)c1ccc(NS(=O)(=O)c2ccc3c(c2)oc(=O)n3C)c(C)c1` displayed a z-score of 0.308.

Consider `CCOC(=O)c1ccc(NC(=S)N2CCSC2c2ccc(Br)cc2)cc1` (stereo unspecified), for which the z-score is 0.308. Then `CN(C)CCn1c(=S)[nH]c2ccccc2c1=O`, with -0.191; and `O=C1CCSc2ccc(Cl)cc2N1Cc1ccccc1`, with -0.321. For `COC(=O)c1ccc(C(=O)OC)c(NC(=O)CCc2ccc(C)o2)c1` the value was -0.67; for `C=CCNC(=S)N/N=C/c1cn(-c2ccccc2)nc1-c1ccc(OC)cc1`, -0.184; for `CCN(CC)S(=O)(=O)c1ccc(NC(=O)c2ccc(NS(C)(=O)=O)cc2)cc1`, 1.67. Consider `Cc1ccc(S(=O)(=O)NC(CC(C)C)C(=O)NCc2ccco2)cc1` (stereo unspecified), for which the z-score is 0.0163. For `CCN(C(=O)CN1CCN(c2ccccc2O)CC1)c1c(N)n(Cc2ccccc2)c(=O)[nH]c1=O` the value was 14.3 (active); for `CCC1CCCCN1CCCn1c(=S)[nH]c2ccccc2c1=O` (stereo unspecified), 7.04 (active). As for `O=[N+]([O-])c1cnccc1Nc1cccc(F)c1`, the z-score turned out to be 0.28. Then `CC(O)CN(C)CC/C=C1/c2ccccc2CSc2ccccc21` (stereo unspecified), with 0.694; and `O=c1c2ccccc2[nH]c(=S)n1CCN1CCN(Cc2ccccc2)CC1`, with 7.91 (active). For `COc1cccc(NC(=S)N/N=C2\CC(C)(C)Oc3ccc(O)cc32)c1` the value was -0.0142. As for `O=C(Nc1cnn(Cc2ccccc2)c1)c1nc2ncccn2n1`, the z-score was -0.222.
